Screening data: PubChem BioAssay, National Center for Advancing Translational Sciences (NCATS)
Most compounds without a hit are left out; they make up all but 11% or so of the library.
Pf growth 96h – Primary qHTS for delayed death inhibitors of the malarial parasite plastid, 96 hour incubation | Potency, µM (top dose mostly 28.7 µM), for the others: top-dose activity change, negative = inhibition, usual class: inhibitors | 6.9% of 320,000 active | P. falciparum luciferase reporter growth, 96 h; further: on the % scale 0 is the no-effect control and ±100 the full control effect
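Infected RBCs, 2% Hct / 0.05% parasitemia final; luciferase-reporter P. falciparum; cpd 96 h, 37 C, 5% CO2; luciferase detection reagent; luminescence.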
NS1 inh – qHTS Assay for Inhibitors of Influenza NS1 Protein Function; 0.4% of 270,000 active; Potency, µM (titrated, usually from 46.1 µM), for the others: at the top dose activity, positive = more growth; AID 2326, 2010; calls by dose curve; further: actives are rising curves; nearly all actives have a fitted effect of over 50% in size
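Compounds were scored for reversing the slow growth caused by influenza A NS1 in S. cerevisiae, measured by optical density at 600 nm. Assay medium contained 2% galactose at pH 6.0; NS1-free yeast of the same strain were the positive control.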
Pf growth 48h – Primary qHTS for delayed death inhibitors of the malarial parasite plastid, 48 hour incubation; 5.9% of 310,000 active; AID 504832, 2011; Potency, µM (titrated, usually from 28.7 µM), for inactives: at the top dose activity change, negative = inhibition, most hits filed as inhibitors; P. falciparum luciferase growth in erythrocytes, 48 h; further: on the % scale 0 is the no-effect control and ±100 the full control effect
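Erythrocytes infected with P. falciparum carrying an integrated firefly luciferase reporter (2% hematocrit, 0.1% parasitemia final) were exposed to compounds in RPMI 1640 with 0.5% Albumax at 37 C, 5% CO2. Growth inhibition was scored as reduced luminescence.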
Sm TGR inh – qHTS Assay for the Inhibitors of Schistosoma Mansoni Peroxiredoxins; Schistosoma mansoni thioredoxin glutathione reductase (TGR), Q962Y6; purified TGR, DTNB reduction, TNB absorbance 405 nm; Potency, µM (series often up to 114 µM), for the others: at the top dose activity change, negative = inhibition, hits mostly inhibitors; 3% of 360,000 active; further: on the % scale 0 is the no-effect control and ±100 the full control effect; nearly all actives have a fitted effect of over 60% in size
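TGR 20 nM + NADPH 100 uM (dispensed conc.), cpd preinc 15 min RT; start with NADPH (500 uM addition) then DTNB (15 mM addition). Kinetic TNB absorbance, 405 nm filter. Four-parameter Hill fit across titration.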
AMA1 RON2 block – qHTS for Inhibitors of AMA1-RON; Towards Development of Antimalarial Drug Lead: Primary Screen. Plasmodium falciparum AMA1 (3D7) - RON2 peptide interaction. AlphaScreen AMA1-biotinylated RON2 peptide binding. Potency, µM (doses to about 58.2 µM), without a hit: top-dose activity change, negative = inhibition, most hits filed as inhibitors. 0.2% of 360,000 active. AID 720542, 2013;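 further: 0% = vehicle wells and -100% = peptide control; nearly all actives have a fitted effect of over 45% in size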
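AMA1 (3D7) with his tag at 25 nM final met compounds first, then biotinylated RON2 peptide at 25 nM; detection used donor plus acceptor beads, 10 µg/mL apiece, read by AlphaScreen after 30 min at room temperature.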
Active calls of the source: *; ? = inconclusive; · = not tested or not shown; [ ] = dose if it differs, or a comment. Unless noted, the call rests on the fitted dose curve; in most records, active means well fitted curve in the direction sought with a large enough effect; inconclusive means small, poorly fitted or top-dose-only effect, or another doubt; inactive means no such curve, though single readings can be large; an effect the other way counts as inactive or inconclusive. Potency means the concentration at half of the fitted maximal effect.

SMILES	Pf growth 96h	NS1 inh	Pf growth 48h	Sm TGR inh	AMA1 RON2 block
CCN(CC)S(=O)(=O)c1ccc(N2CCOCC2)c(NC(=O)c2ccc3ccccc3c2)c1	12µM*	4%	?	-6%	-10%
N#CCOc1ccccc1CNC[C@H]1O[C@@H](n2cnc(C(N)=O)n2)[C@H](O)[C@@H]1O	·	·	·	·	-3%
CCOc1ccccc1NC(=O)c1ccccc1-c1nc(-c2ccccc2)no1	8.3µM*	-45%	?	2%	6%
Cc1ccc(-c2noc(=O)n2CC(=O)c2ccc(Cl)cc2)cc1	0%	0%	?	-3%	-1%
CC1=NCCN1CCNC(=O)Nc1ccc(F)cc1	0.41µM*	3%	6%	-6%	0%
COc1ccc(/C(O)=C2/C(=O)C(=O)N(CCN(C)C)C2c2ccccn2)cc1OC (centres undefined)	?	4%	16%	13µM*	101%
CC1CC(C)CN(CCCNC(=O)CN2C(=O)CSc3ccc(S(=O)(=O)N4CCOCC4)cc32)C1 (centres undefined)	?	-11%	-1%	-5%	-5%
CCOc1cc2c3c(c1)C1(C(=O)N3C(C)(C)CC2C)C(C#N)=C(N)N2C(=C1C#N)Nc1ccccc12 (centres undefined)	?	?	3.3µM*	-2%	-18%[2.32 µM]
COc1ccc(/C=C2/C(=O)NC(=S)N(C3CC3)C2=O)cc1CN1C(=O)c2ccccc2C1=O	?	3%	4%	11µM*	-3%
Cc1nc(NC(=O)COC(=O)[C@@H](NC(=O)c2ccco2)C(C)C)c(Cl)cc1Cl	·	·	·	·	8%
N#Cc1c(NC(=S)NC(=O)c2ccccc2)sc2c1CCC2	-80%	12%	30%	4µM*	77%
CCOC(=O)C1=C(CNCCc2ccc(Cl)cc2)NC(=O)NC1c1cccc([N+](=O)[O-])c1 (centres undefined)	17%	9%	?	-1%	-1%
COc1ccc(-c2nc(CS(=O)CC(=O)NC3CCCCC3)c(C)o2)cc1 (centres undefined)	3%	29%	3%	?	-7%
CC(NS(=O)(=O)c1ccccc1)C(c1cccs1)N1CCN(C)CC1 (centres undefined)	?	0%	19%	18%	7%
COc1ccc(-n2nc3cc(N)c(Br)cc3n2)cc1	?	4%	205%	4%	-5%
CCc1ccc(-c2cn3c(n2)sc2cc(C(=O)NC4CCCCCC4)ccc23)cc1	·	·	·	3%	·
CCOc1ccccc1NC(=O)c1cc(S(=O)(=O)NCc2ccco2)ccc1F	51%	-3%	-30%	32µM*	0%
Cc1ccccc1CCNC(=O)c1cc(C2CC2)nc2c1cnn2C(C)C	13µM*	·	12µM*	1%	20%
Cc1ccc2cc(C#N)c(N3CCCN(C(=O)C4CCCO4)CC3)nc2c1C (centres undefined)	16%	-31%	·	-4%[11.4 µM]	5%
CCOc1ccc(S(=O)(=O)NCc2ccncc2)cc1NC(=O)c1ccccc1F	19%	1%	29%	7%	1%
Cc1ccc(OCc2cc(C(=O)N3CCN(c4ccccc4)CC3)no2)cc1C	18%	3%	56%	-15%	-20%
CC(=O)N1CCN(c2ccc(NC(=O)c3ccc(C(C)(C)C)cc3)cc2)CC1	1%	8%	10µM*	-20%	-6%
NS(=O)(=O)c1ccc(NC(NC(=O)c2cccnc2)C(Cl)(Cl)Cl)cc1 (centres undefined)	0%	-1%	4%	-8%	3%
CC(C)OC(=O)c1nn2c(C(F)(F)F)cc(-c3ccc(Br)o3)nc2c1Br	33%	5%	-7%	20µM*	-2%
CCC(C)N1C(=O)/C(=C/c2c(NCCCOC(C)C)nc3c(C)cccn3c2=O)SC1=S (centres undefined)	?	-3%	1.2µM*	9%	-7%
SMILES	Pf growth 96h	NS1 inh	Pf growth 48h	Sm TGR inh	AMA1 RON2 block
CCc1ccc(-n2c(=O)c3sc4ccccc4c3n(CC(=O)N(CC)Cc3ccccc3)c2=O)cc1	·	·	·	6%	·
CC(C)C(=O)N1CCN(c2ccc(NC(=O)c3ccc([N+](=O)[O-])o3)cc2)CC1	22%	-2%	4.7µM*	?	-1%
COc1ccc(OCC(=O)NCCc2c[nH]c3ccccc23)cc1	0%	-10%	-6%	15%	-11%
CSc1ccc(C2C(C#N)=C(N)Oc3c2ccc(=O)c2c(C)oc(C)c32)cc1 (centres undefined)	-11%	?	?	28µM*	?
COc1ccc2nc(SCC(=O)Nc3ccc(S(=O)(=O)N4CCCC4)cc3)c(C#N)cc2c1	?	12%	3.3µM*	-12%	23%
COc1ccc(CCNC(=O)/C=C/c2ccc3ccccc3n2)cc1OC	8.3µM*	-14%	?	1%	4%
COc1ccccc1CC(=O)Nc1ccc(-c2nnc(-c3ccco3)o2)cc1	135%	-29%	8.3µM*	2%	12%
O=C1c2cccc(O)c2C(=O)c2c(O)cccc21	38%	-13%	43%	-16%	·
COc1ccc(C(=O)C2CCCN(C3Cc4ccccc4C3)C2)c(OC)c1 (centres undefined)	-12%	0%	23%	11%	-23%
CCOc1ccc(NC(=S)N2CCC(C(=O)c3ccc(OC)cc3)CC2)cc1	·	·	·	·	12%
COc1ccc(Br)cc1C1CC(=O)N2CN(C)CSC2=C1C#N (centres undefined)	?	-42%	·	?	6%
O=S(=O)(c1ccc(N2CCN(S(=O)(=O)c3ccc4c(c3)OCCO4)CC2)nc1)N1CCCC1	-8%	4%	13µM*	-10%	-8%
C=CCOc1cccc(C2c3c(oc4ccc(F)cc4c3=O)C(=O)N2CCCN2CCOCC2)c1 (centres undefined)	6%	?	12µM*	?	0%
COc1ccc(C(=O)Nc2ccc3c(c2)N(C2CCCC2)C(=O)c2ccccc2S3)cc1OC	·	·	·	7%	·
CCCOc1ccccc1C1NC(=O)NC(C)=C1C(=O)OCc1ccccc1 (centres undefined)	-4%	3%	13µM*	-8%	-14%
Cc1ccccc1OCC(=O)Nc1c(C)ccc2nsnc12	·	·	·	4%	·
Cc1ccc(Cl)cc1NC(=O)COC(=O)C12CC3CC(CC(C3)C1)C2	7.4µM*	1%	3.7µM*	-28%	-13%
Cc1ccc(NC2CCCCC2NS(=O)(=O)c2ccccc2)c(C)c1 (centres undefined)	?	-5%	?	3%	-28%
COc1ccccc1CNC(=O)Cc1c(C)c2c(cc(C)c3c(C)c(C)oc32)oc1=O	·	·	·	-3%	·
Nn1c(SCC(=O)N2CCCC2)nnc1C1CCCCC1	·	·	·	·	-7%
O=C(CSc1ccc2nnc(-c3ccncc3)n2n1)NCc1ccco1	-30%	-14%	·	3.2µM*	6%
CCN(C(=O)c1cnc(N2CCOCC2)c2ccccc12)c1cc(C)ccc1C	·	·	·	-2%	·
COc1ccc(C2(CNC(=O)c3ccc(OC)c([N+](=O)[O-])c3)CCOCC2)cc1OC	2.3µM*	3%	-8%	0%	-17%
Nc1nonc1C(=O)N/N=C/c1ccc([N+](=O)[O-])o1	?	·	?	20µM*	-3%
Cc1cccc(-c2nc(S(=O)(=O)c3ccc(F)cc3)c(N3CCN(c4ccccc4)CC3)o2)c1	·	·	·	0%	·
CC1Sc2ccc(S(=O)(=O)N3CCC(C(=O)N(C)Cc4ccco4)CC3)cc2NC1=O (centres undefined)	3%	4%	12µM*	1%	1%
